“And” between values parts separate entries of the source, which are not always exact repeats. Identical values can stand only once. Inconclusive results are not listed. The source holds several records for some structures; these can differ, active in one and inactive in another. The source made the active and inactive calls. Unless noted, the call rests on the fitted dose curve; in most records, active means well fitted curve in the direction sought with a large enough effect in the repeat runs; inconclusive means weak or mixed curves; inactive means no such curve, though single readings can be large; an effect the other way counts as inactive or inconclusive.
How the values were obtained:
[1] = qHTS assay for small molecule agonists of the p53 signaling pathway (AID 651631; calls by dose curve; further: nearly all actives have a fitted effect of over 15% in size; further: potency means the concentration at half of the fitted maximal effect)
Summary of the method: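 p53RE-bla HCT-116 cells; compounds 16 h, 37 °C; LiveBLAzer B/G FRET substrate 2 h RT; fluorescence intensity read-out, qHTS format.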

[2] = biological target: Nuclear receptor subfamily 1 group I member 3 (Homo sapiens) (UniProt Q14994); assay: qHTS assay to identify small molecule antagonists of the constitutive androstane receptor (CAR) signaling pathway (AID 1224838);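 further: HepG2 cells stably expressing hCAR with CYP2B6 luciferase reporter stimulated by CITCO; nearly all actives have a fitted effect of over 40% in size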; further: potency means the concentration at half of the fitted maximal effect
Summary of the method: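 Luminescence from a CYP2B6-2.2kb promoter reporter in hCAR-expressing HepG2 cells reflects CAR signaling. Cells received compounds at 15 concentrations and 50 nM CITCO (final), then incubated 24 h at 37 C/5% CO2.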

[3] = A CellTox Green Cytotoxicity Assay to monitor cytotoxicity in HEK293 cells - 0 hour (AID 1224869); further: nearly all actives have a fitted effect of over 50% in size
Summary of the method: (§1)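 Dead-cell fluorescence measured kinetically: asymmetric cyanine dye, HEK293, 600 cells/well, 5 h settle, 23 nL cpd/DMSO, 37 C, reads 0–40 h every 8 h.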

[4] = qHTS RealTime-Glo MT Cell Viability Assay in HepG2 cells - 40 hour (AID 1224870); further: nearly all actives have a fitted effect of over 50% in size; further: potency means the concentration at half of the fitted maximal effect
Summary of the method: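 HepG2 cells mixed with RealTime-Glo MT reagents (NanoLuc plus cell-permeant prosubstrate) were seeded at 600 cells/well, incubated 5 h at 37 C/5% CO2, then pinned with compounds in DMSO; nonlytic luminescence tracked viability during 40 h treatment.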

[5] = A CellTox Green Cytotoxicity Assay to monitor cytotoxicity in HEK293 cells - 40 hour (AID 1224871); further: nearly all actives have a fitted effect of over 45% in size; further: potency means the concentration at half of the fitted maximal effect
Summary of the method: as §1

[6] = qHTS RealTime-Glo MT Cell Viability Assay in HEK293 cells - 40 hour (AID 1224874); conditions: RealTime-Glo luminescence; max response: stronger effect = lower value; further: nearly all actives have a fitted effect of over 50% in size; further: potency means the concentration at half of the fitted maximal effect
Summary of the method: (§2)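 600 HEK293 cells per well, dispensed already mixed with RealTime-Glo MT reagents. Compound dosing came 5 h later. The same wells were read for luminescence at 0, 8, 16, 24, 32 and 40 h of exposure at 37 C.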

[7] = A CellTox Green Cytotoxicity Assay to monitor cytotoxicity in HepG2 cells - 16 hour (AID 1224876); further: nearly all actives have a fitted effect of over 45% in size; further: potency means the concentration at half of the fitted maximal effect
Summary of the method: (§3)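 First, HepG2 cells (600/well) mixed with reagent were plated; second, after 5 h at 37 C they received compounds via pintool; third, fluorescence was measured at 0 h through 40 h at 8 h intervals.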

[8] = qHTS RealTime-Glo MT Cell Viability Assay in HepG2 cells - 32 hour (AID 1224877); further: nearly all actives have a fitted effect of over 55% in size; further: potency means the concentration at half of the fitted maximal effect
Summary of the method: (§4)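 HepG2 cells (600/well) were dispensed with RealTime-Glo reagents, incubated 5 h at 37 °C, then treated with compounds in DMSO for up to 40 h. Nonlytic NanoLuc luminescence reflecting viable cells was read at each stated time point.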

[9] = qHTS RealTime-Glo MT Cell Viability Assay in HEK293 cells - 0 hour (AID 1224880); further: top concentration of the series differs between compounds; nearly all actives have a fitted effect of over 45% in size
Summary of the method: as §2

[10] = A CellTox Green Cytotoxicity Assay to monitor cytotoxicity in HEK293 cells - 16 hour (AID 1224888); further: nearly all actives have a fitted effect of over 35% in size; further: potency means the concentration at half of the fitted maximal effect
Summary of the method: as §1

[11] = qHTS RealTime-Glo MT Cell Viability Assay in HepG2 cells - 0 hour (AID 1224889); further: nearly all actives have a fitted effect of over 50% in size; further: potency means the concentration at half of the fitted maximal effect
Summary of the method: as §4

[12] = A CellTox Green Cytotoxicity Assay to monitor cytotoxicity in HepG2 cells - 8 hour (AID 1224890); further: nearly all actives have a fitted effect of over 45% in size; further: potency means the concentration at half of the fitted maximal effect
Summary of the method: as §3

[13] = qHTS assay to identify small molecule antagonists of the estrogen receptor alpha (ER-alpha) signaling pathway using the BG1 cell line in the presence of 0.1 nM 17-beta-estradiol - cell viability counter screen (AID 1259241); further: nearly all actives have a fitted effect of over 40% in size; further: potency means the concentration at half of the fitted maximal effect
Summary of the method: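 Live-cell protease activity (CellTiter-Fluor fluorescence, 30 min) was read in the same wells after VM7Luc4E2 cells had been exposed to compounds with 0.1 nM 17beta-estradiol for 22 hr at 37C.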

[14] = qHTS assay to identify small molecule HDAC inhibitors - cell viability counter screen (AID 1259365)
Summary of the method: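 HCT-116 (wild type), 1,500 cells/well, overnight 37C/5% CO2; compound in DMSO 2hr; CellTiter-Glo 30min RT; luminescence read.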

[15] = qHTS assay to identify small molecule agonists of the sonic hedgehog signaling (Shh) pathway - cell viability counter screen (AID 1259366); further: nearly all actives have a fitted effect of over 50% in size; further: potency means the concentration at half of the fitted maximal effect
Summary of the method: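 CellTiter-Fluor fluorescence read-out, 1 hr at 37C, added after 23hr compound exposure. Cells: 3T3 Gli1-Luc, an NIH/3T3 clone with stably integrated Gli1-Luc reporter, plated 4hr before compound.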

[16] = biological target: Estrogen receptor (Homo sapiens) (UniProt P03372); assay: qHTS assay to identify small molecule agonists of the estrogen receptor alpha (ER-alpha) signaling pathway in the presence of an antagonist (AID 1259383; calls by dose curve; further: top concentration of the series differs between compounds; nearly all actives have a fitted effect of over 15% in size)
Summary of the method: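 Readout was ERE-driven luciferase luminescence in VM7Luc4E2 cells, which express full-length ER-alpha endogenously. Compounds were tested at 15 concentrations for 22hr alongside 10.0nM ICI-182,780 (final concentration).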

[17] = qHTS assay to identify small molecule agonists or antagonists of the thyroid stimulating hormone receptor (TSHR) signaling pathway - wild type cell line counter screen (AID 1259384; calls by dose curve)
Summary of the method: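 Wild-type HEK293 cells were plated 18 h at 37 C/5% CO2, pin-dosed with compound plus Ro20-1724 medium, held 30 min at room temperature, then given cAMP-d2 and anti-cAMP-cryptate; fluorescence was read after 1 h. Fifteen concentrations, triplicate.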

[18] = qHTS assay to identify small molecule agonists of the TGF-beta/Smad signaling pathway (AID 1346859; active means well fitted activation curve with a large enough effect in the signal ratio in the repeat runs, not every such curve was filed as active; the % refers to the signal ratio; further: series mostly up to about 77 µM)
Summary of the method: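 Read-out: fluorescence at 460 and 530 nm (405 nm excitation) after a 2 hr room-temperature incubation with beta-lactamase FRET substrate. SBE-bla HEK 293T cells had been treated with test compounds for 5 hr at 37 C.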

[19] = biological target: Cytochrome P450 1A2 (Homo sapiens) (UniProt P05177); assay: Cytochrome P450 Family 1 Subfamily A Member 2 (CYP1A2) small molecule antagonists: luciferase reporter qHTS assay (AID 1671199); further: nearly all actives have a fitted effect of over 50% in size; further: potency means the concentration at half of the fitted maximal effect; on activity change, negative = inhibition: series mostly up to about 120 µM
Summary of the method: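 Steps: enzyme-substrate mix dispensed; test compounds and furafylline control pinned in; 10 min room temperature; NADPH regeneration solution added, 1 h; reaction stopped with luciferin detection reagent; luminescence read after 20 min.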

[20] = biological target: Voltage-gated inwardly rectifying potassium channel KCNH2 (Homo sapiens) (UniProt Q12809); assay: Human Ether-a-go-go-Related Gene (hERG) channel small molecule antagonists: fluorescence cell-based qHTS assay (AID 1671200); further: nearly all actives have a fitted effect of over 50% in size; further: potency means the concentration at half of the fitted maximal effect;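 on activity change, negative = inhibition: hERG-expressing U2OS cells given a thallium stimulus after FluxOR II dye loading; series mostly up to about 77 µM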
Summary of the method: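 Read-out: thallium influx as a surrogate for potassium, tracked as fluorescence (480 nm ex/540 nm em) every second for 2 min after Stimulus Buffer addition in dye-loaded hERG-U2OS cells.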
On the % scale 0 is the no-effect control and ±100 the full control effect.

Chain of Cytochrome P450 1A2 (Homo sapiens) (P05177 whole entry, looked up): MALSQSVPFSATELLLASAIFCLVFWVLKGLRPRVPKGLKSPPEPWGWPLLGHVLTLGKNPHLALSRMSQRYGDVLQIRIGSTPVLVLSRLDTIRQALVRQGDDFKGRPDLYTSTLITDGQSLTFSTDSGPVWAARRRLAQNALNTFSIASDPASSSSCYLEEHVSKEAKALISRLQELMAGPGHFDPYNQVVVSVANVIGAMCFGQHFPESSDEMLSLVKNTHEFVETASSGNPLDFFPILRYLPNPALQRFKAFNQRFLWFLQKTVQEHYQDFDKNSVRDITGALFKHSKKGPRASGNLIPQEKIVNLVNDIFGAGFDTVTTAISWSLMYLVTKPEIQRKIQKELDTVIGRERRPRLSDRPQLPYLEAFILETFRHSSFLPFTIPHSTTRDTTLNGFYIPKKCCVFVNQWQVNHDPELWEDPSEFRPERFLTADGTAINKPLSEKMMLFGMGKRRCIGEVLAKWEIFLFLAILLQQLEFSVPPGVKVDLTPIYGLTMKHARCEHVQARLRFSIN
Chain of Nuclear receptor subfamily 1 group I member 3 (Homo sapiens) (Q14994 whole entry, looked up): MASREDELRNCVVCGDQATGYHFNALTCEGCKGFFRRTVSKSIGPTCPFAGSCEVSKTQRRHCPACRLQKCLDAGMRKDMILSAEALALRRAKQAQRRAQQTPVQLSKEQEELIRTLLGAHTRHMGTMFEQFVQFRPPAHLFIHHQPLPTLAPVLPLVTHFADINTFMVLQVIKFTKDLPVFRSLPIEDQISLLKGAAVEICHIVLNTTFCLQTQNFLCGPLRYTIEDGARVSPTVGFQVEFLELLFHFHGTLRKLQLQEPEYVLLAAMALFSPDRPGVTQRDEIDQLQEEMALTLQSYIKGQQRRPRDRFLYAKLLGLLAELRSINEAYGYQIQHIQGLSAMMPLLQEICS
Chain of Estrogen receptor (Homo sapiens) (P03372 whole entry, looked up): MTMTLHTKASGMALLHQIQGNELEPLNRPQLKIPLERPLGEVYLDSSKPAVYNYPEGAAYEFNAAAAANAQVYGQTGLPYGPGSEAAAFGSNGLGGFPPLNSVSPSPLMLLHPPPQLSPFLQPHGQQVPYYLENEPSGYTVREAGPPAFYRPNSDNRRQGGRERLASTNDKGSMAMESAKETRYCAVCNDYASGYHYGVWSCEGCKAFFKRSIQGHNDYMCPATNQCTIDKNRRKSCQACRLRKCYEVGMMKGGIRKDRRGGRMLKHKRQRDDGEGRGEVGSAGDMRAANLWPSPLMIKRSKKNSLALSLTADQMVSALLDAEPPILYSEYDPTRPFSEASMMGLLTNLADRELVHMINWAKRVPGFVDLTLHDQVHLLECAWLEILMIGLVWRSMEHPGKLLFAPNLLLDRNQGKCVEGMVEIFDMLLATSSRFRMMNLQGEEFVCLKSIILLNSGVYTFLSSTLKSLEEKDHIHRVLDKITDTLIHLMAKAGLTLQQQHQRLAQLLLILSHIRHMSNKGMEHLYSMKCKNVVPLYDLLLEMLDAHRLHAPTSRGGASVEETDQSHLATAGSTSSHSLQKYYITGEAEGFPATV
Chain of Voltage-gated inwardly rectifying potassium channel KCNH2 (Homo sapiens) (Q12809 whole entry, looked up): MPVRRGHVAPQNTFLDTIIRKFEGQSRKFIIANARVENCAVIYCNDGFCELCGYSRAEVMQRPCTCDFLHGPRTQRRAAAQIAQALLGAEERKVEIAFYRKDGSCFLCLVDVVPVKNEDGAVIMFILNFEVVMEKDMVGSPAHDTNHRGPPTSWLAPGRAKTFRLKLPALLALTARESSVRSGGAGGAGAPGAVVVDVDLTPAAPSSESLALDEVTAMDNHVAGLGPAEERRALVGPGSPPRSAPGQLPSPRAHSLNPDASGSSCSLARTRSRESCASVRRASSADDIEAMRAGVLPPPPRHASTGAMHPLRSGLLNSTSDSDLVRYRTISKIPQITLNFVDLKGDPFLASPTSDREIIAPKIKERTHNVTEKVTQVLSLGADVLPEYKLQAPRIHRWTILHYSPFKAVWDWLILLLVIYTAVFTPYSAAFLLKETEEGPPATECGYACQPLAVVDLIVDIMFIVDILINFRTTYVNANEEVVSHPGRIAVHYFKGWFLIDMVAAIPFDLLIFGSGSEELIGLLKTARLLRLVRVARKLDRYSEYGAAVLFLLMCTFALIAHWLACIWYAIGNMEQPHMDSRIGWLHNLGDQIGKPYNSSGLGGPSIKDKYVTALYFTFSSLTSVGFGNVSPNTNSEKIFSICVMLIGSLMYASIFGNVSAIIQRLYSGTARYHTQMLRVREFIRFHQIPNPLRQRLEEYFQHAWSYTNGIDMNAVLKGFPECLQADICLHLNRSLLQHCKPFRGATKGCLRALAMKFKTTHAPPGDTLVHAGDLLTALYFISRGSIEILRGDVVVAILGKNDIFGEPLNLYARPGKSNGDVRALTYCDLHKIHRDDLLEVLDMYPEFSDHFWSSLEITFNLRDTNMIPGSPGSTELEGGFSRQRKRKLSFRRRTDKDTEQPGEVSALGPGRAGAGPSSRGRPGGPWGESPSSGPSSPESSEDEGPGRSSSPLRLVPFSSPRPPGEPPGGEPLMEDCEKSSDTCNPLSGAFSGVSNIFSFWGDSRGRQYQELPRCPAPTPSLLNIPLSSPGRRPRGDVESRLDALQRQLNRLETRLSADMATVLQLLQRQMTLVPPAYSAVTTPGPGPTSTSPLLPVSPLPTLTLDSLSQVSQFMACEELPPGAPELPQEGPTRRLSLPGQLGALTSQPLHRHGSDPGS

CN1CSC(=S)N(C)C1
inactive: Potency [1] | Potency [3] | Potency [7] | outcome [9] | Potency [10] | Potency [11] | Potency [12] | outcome [14] | outcome [16] | outcome [17] | outcome [18] | Potency [20]
inactive and 39.8 µM (active): Potency [19]
active: Potency [2] 3.84 µM and 7.67 µM | Potency [4] 12.3 µM | Potency [5] 6.88 µM and 12.3 µM | Potency [6] 13.7 µM and 21.8 µM | Potency [8] 15.4 µM | Potency [13] 17.1 µM | Potency [15] 2.42 µM and 6.09 µM

Cc1ccc2nc3sc(=O)sc3nc2c1
active: Potency [19] 13.5 µM
inactive: activity, negative = inhibition [2] 67.8% [at 19 µM] | cytotoxicity [3] -0.433% [at 15.8 µM] | activity change, negative = cytotoxic [4] -11.2% [at 15.8 µM] | cytotoxicity increase [5] -10.2% [at 15.8 µM] | max response [6] 3.19% | cytotoxicity increase [7] -9.02% [at 15.8 µM] | activity change, negative = cytotoxic [8] -8.61% [at 15.8 µM] | activity change, negative = cytotoxicity [9] -3.58% [at 15.8 µM] | activity change [10] -2.03% [at 15.8 µM, stronger effect = higher value] | activity change, negative = cytotoxicity [11] 15.7% [at 15.8 µM] | cytotoxicity increase [12] -5.93% [at 15.8 µM] | activity change, negative = cytotoxicity [13] 1.06% [at 19 µM] | activity change, negative = cytotoxicity [14] 4.09% [at 19 µM] | viability change, negative = cytotoxic [15] -7.48% [at 19 µM] | activation [16] -0.0346% [at 19 µM] | cAMP activity change [17] 3.67% [at 18.9 µM] | activation [18] -3.69% [at 15.8 µM] | activity change, negative = inhibition [20] 2.68% [at 15.8 µM]

COc1cc(OC)c(OC)cc1C=O
inactive: Potency [2] | Potency [3] | Potency [4] | Potency [5] | max response [6] -0.404% | Potency [7] | Potency [8] | outcome [9] | Potency [10] | Potency [11] | outcome [14] | outcome [16] | outcome [17] | outcome [18] | Potency [20]
active: Potency [19] 11 µM

Brc1cc(Br)cc(Br)c1
inactive: Potency [2]

CCN(CC)C(=O)Cl
inactive: Potency [2] | Potency [3] | Potency [4] | Potency [5] | max response [6] 13.5% | Potency [7] | Potency [8] | outcome [9] | Potency [10] | Potency [11] | Potency [12] | Potency [13] | outcome [14] | Potency [15] | outcome [16] | outcome [17] | outcome [18] | Potency [19] | Potency [20]

O=[N+]([O-])c1c(Cl)c(Cl)cc(Cl)c1Cl
inactive: Potency [4] | max response [6] 0.554% | Potency [8] | outcome [9] | Potency [11] | Potency [12] | Potency [13] | outcome [14] | Potency [15] | outcome [16] | outcome [17] | Potency [20]
active: Potency [5] 49 µM | Potency [10] 49 µM | Potency [19] 4.8 µM

O=C(c1ccccc1)C(Cl)Cl
inactive: Potency [3] | Potency [4] | Potency [7] | Potency [8] | outcome [9] | Potency [10] | Potency [11] | Potency [12] | Potency [13] | outcome [16]
active: Potency [5] 34.7 µM | Potency [6] 38.9 µM | Potency [15] 68.6 µM | Potency [19] 31.7 µM

C[C@]12CC[C@@H](O)C[C@@H]1CC[C@@H]1[C@@H]2CC[C@]2(C)C(=O)CC[C@@H]12
inactive: Potency [3] | Potency [4] | Potency [7] | Potency [8] | outcome [9] | Potency [10] | Potency [12] | Potency [13] | outcome [14] | Potency [15] | outcome [18] | Potency [20]
active: Potency [5] 49 µM | Potency [6] 24.5 µM | Potency [11] 34.7 µM

COCCOC(=O)c1ccccc1C(=O)OCCOC
inactive: Potency [1]

Oc1c(I)cc(I)cc1I
active: Potency [19] 39.9 µM
inactive: Potency [3] | Potency [4] | Potency [5] | max response [6] -25% | Potency [7] | Potency [8] | outcome [9] | Potency [10] | Potency [11] | Potency [12] | Potency [13] | outcome [14] | Potency [15] | outcome [16] | outcome [17] | outcome [18] | Potency [20]

Cc1cc(C(C)(C)c2ccc(O)c(C)c2)ccc1O
inactive: Potency [2] | Potency [3] | Potency [4] | Potency [7] | Potency [8] | outcome [9] | Potency [11] | Potency [12] | Potency [13] | outcome [14] | outcome [17] | outcome [18]
active: Potency [1] 13 µM | Potency [6] 20.8 µM | Potency [15] 58.2 µM | Potency [19] 33.9 µM

CNC(=O)Oc1cc(C)c(SC)c(C)c1
inactive: Potency [2] | Potency [4] | Potency [7] | Potency [8] | outcome [9] | Potency [11] | Potency [12] | Potency [13] | outcome [14] | Potency [15] | outcome [16] | outcome [17] | outcome [18] | Potency [20]
active: Potency [10] 21.9 µM | Potency [19] 6.33 µM

CCOC(=O)C(O)(c1ccc(Cl)cc1)c1ccc(Cl)cc1
inactive: Potency [2] | Potency [3] | Potency [4] | Potency [7] | Potency [8] | outcome [9] | Potency [10] | Potency [11] | Potency [12] | Potency [13] | outcome [14] | outcome [16] | outcome [18]
active: Potency [1] 27.6 µM | Potency [5] 44.1 µM | Potency [6] 22.1 µM and 34.7 µM | Potency [19] 40.3 µM and 71 µM | Potency [20] 22.1 µM and 21.9 µM

Nc1ccc([N+](=O)[O-])cc1
active: Potency [5] 38.9 µM | Potency [6] 38.9 µM | Potency [12] 43.6 µM | Potency [15] 30.6 µM | Potency [19] 39.9 µM
inactive: Potency [2] | Potency [3] | Potency [4] | Potency [8] | outcome [9] | Potency [11] | outcome [14] | outcome [17] | outcome [18]

O=S(=O)(C(Cl)(Cl)Cl)C(Cl)(Cl)Cl
inactive: Potency [3] | outcome [9] | Potency [13] | outcome [16] | outcome [17] | outcome [18]
active: Potency [2] 24.3 µM | Potency [4] 34.7 µM | Potency [5] 17.4 µM | Potency [6] 8.71 µM | Potency [7] 38.9 µM | Potency [8] 34.7 µM | Potency [10] 24.5 µM | Potency [12] 34.7 µM | Potency [15] 9.69 µM | Potency [19] 22.4 µM | Potency [20] 24.5 µM

Cc1c(N)cccc1[N+](=O)[O-]
inactive: Potency [1]

ClC(Cl)=C(c1ccc(Cl)cc1)c1ccccc1Cl
inactive: Potency [2] | Potency [3] | Potency [4] | Potency [7] | Potency [8] | outcome [9] | Potency [10] | Potency [11] | Potency [12] | Potency [13] | outcome [14] | Potency [15] | outcome [16] | outcome [17] | Potency [19]
active: Potency [20] 21.9 µM
